VP16 counter = VP16 counterscreen qHTS for inhibitors of ROR gamma transcriptional activity; Drosophila S2 Gal4-VP16 UAS-luciferase, luminescence, 20 h; Potency, µM (doses to about 53.6 µM), without a hit: top-dose activity, negative = inhibition, most hits filed as inhibitors; 310,000 tested, 3.5% active; AID 2546, 2010;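 further: Gal4-VP16 expression switched on by copper sulfate through the metallothionein promoter; nearly all actives have a fitted effect of over 50% in size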
ALOX12 inh = Primary qHTS assay for inhibitors of human arachidonate 12S-lipoxygenase (ALOX12): Round 2 | purified 12hLO, xylenol orange hydroperoxide absorbance | Potency, µM (doses to about 108 µM), for the others: at the top dose activity change, negative = inhibition, usual class: inhibitors | 580,000 tested, 1.1% active | AID 1671190, 2021
Target sequence (P18054 whole entry, looked up): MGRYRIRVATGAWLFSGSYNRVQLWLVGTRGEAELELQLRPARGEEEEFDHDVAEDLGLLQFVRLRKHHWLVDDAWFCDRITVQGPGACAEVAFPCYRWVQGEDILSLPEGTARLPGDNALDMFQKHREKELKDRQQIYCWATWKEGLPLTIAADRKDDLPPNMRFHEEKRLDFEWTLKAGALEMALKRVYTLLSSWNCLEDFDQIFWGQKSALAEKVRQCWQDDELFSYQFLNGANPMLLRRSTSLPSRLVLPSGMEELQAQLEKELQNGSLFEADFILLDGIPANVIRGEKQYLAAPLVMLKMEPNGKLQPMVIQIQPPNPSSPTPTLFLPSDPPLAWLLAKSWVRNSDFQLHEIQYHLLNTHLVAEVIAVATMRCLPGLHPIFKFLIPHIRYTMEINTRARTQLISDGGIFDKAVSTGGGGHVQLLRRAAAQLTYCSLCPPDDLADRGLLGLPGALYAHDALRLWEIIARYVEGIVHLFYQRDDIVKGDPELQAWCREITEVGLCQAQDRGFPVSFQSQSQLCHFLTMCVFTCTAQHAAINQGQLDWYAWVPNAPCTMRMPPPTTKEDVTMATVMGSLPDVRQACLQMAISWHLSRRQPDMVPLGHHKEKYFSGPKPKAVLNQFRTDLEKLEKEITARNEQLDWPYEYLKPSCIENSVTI
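Purified human 12hLO (150 nM final) in 25 mM Hepes, 0.01% Triton X-100, pH 7.0 was preincubated 15 min at room temperature with compound. Then 40 uM arachidonic acid was added, 30 min. Hydroperoxide was read by Fe-XO absorbance ratio 573/405 nm.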
ELG1 DNA repair = qHTS screen for small molecules that inhibit ELG1-dependent DNA repair in human embryonic kidney (HEK293T) cells expressing luciferase-tagged ELG1. HEK293T ELG1-luciferase reporter, luminescence, 16 h; DNA damage induced by 5-fluorouridine. Potency, µM (series often up to 46.1 µM), inactives show top-dose activity change, negative = inhibition, most hits filed as inhibitors. 330,000 tested, 2.3% active; further: nearly all actives have a fitted effect of over 55% in size
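Cells (2,000 per well) received 5-fluorouridine plus test compound or DMSO and were incubated 16 hr at 37 °C, 5% CO2. Luciferase activity was read by luminescence 30 min after ONE-Glo addition; signal suppression marked inhibition of damage-induced ELG1 function.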
RORgamma inh = qHTS for inhibitors of ROR gamma transcriptional activity | Nuclear receptor ROR-gamma (Mus musculus), P51450 | Drosophila S2 Gal4-RORgamma UAS-luciferase reporter, 20 h | Potency, µM (highest dose often 53.6 µM), for the others: at the highest dose activity change, negative = inhibition, usual class: inhibitors | 310,000 tested, 5.4% active | AID 2551, 2010; further: nearly all actives have a fitted effect of over 60% in size
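Luminescence from a UAS-regulated Photinus luciferase reporter in stably transfected Drosophila Schneider cells is measured; decreased signal marks ROR gamma inhibition. Fusion expression is induced by 700 uM copper sulfate for 20 hr.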
DT40 TDP1 no CPT = qHTS for Inhibitors of human tyrosyl-DNA phosphodiesterase 1 (TDP1): qHTS in cells in absence of CPT; DT40 Tdp1-/- hTDP1 cells, no CPT, ATP luminescence, 48 h; Potency, µM (doses to about 46.2 µM), without a hit: at the highest dose activity change, negative = growth inhibition, actives largely listed as inhibitors; 420,000 tested, 15% active; AID 686978, 2013; further: nearly all actives have a fitted effect of over 55% in size
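Growth kinetics read by CellTiter-Glo luminescence after ≥48 hr at 37 °C. Cells: DT40 Tdp1-/- stably carrying human TDP1, 400 per well, compound exposure in the absence of CPT (DMSO vehicle).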
TDP1 cell CPT = qHTS for Inhibitors of human tyrosyl-DNA phosphodiesterase 1 (TDP1): qHTS in cells in presence of CPT; 420,000 tested, 12% active; chicken DT40 Tdp1-/-;hTDP1 cells + 20 nM CPT, ATP luminescence, 48 h; Potency, µM (highest dose often 46.2 µM), for inactives: at the top dose activity change, negative = growth inhibition, usual class: inhibitors; AID 686979, 2013; further: nearly all actives have a fitted effect of over 55% in size
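Chicken DT40 Tdp1-/- cells complemented with human TDP1, 400 cells/well, exposed to compounds plus 20 nM camptothecin for at least 48 h at 37 C; viability read as ATP content by CellTiter-Glo luminescence.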
* hit, by the source's call; i = inactive; ? = inconclusive; nt = no result shown; [ ] = another dose, or the depositor's remark. In the library only some 15% were active in any assay of this set; here they are far more common. The call rests on the fitted dose curve; in most records, active means well fitted curve in the direction sought with a large enough effect; inconclusive means small, poorly fitted or top-dose-only effect, or another doubt; inactive means no such curve, though single readings can be large; an effect the other way counts as inactive or inconclusive. On the % scale 0 is the no-effect control and ±100 the full control effect; potency means the concentration at half of the fitted maximal effect.

SMILES	VP16 counter	ALOX12 inh	ELG1 DNA repair	RORgamma inh	DT40 TDP1 no CPT	TDP1 cell CPT
Cc1cccc(N2CCN(C(C(=O)NCc3ccccc3)c3ccc(F)cc3)CC2)c1C (configuration not stated)	nt	2.8%	nt	nt	20.6µM*	23.1µM*
O=C(CCSc1nc2ccccc2s1)N/N=C/c1c(O)ccc2ccccc12	1µM*	-17.9%	-10.7%	1.41µM*	3.66µM*	6.51µM*
CS/C(N)=N/N=C/c1cc(C)ccc1O	5.01µM*	-9.7%	?	0.316µM*	?	-2.9%
Cc1cccn2cc(COc3ccc(-c4ccccc4)cc3)nc12	?	-18.0%	?	12.6µM*	11.6µM*	-20.3%
CC(C)(C)C(=O)N1CCCC2(COc3ccccc3[S+](=O)([O-])N2)C1 (configuration not stated)	nt	4.9%[6.33 µM]	nt	nt	nt	nt
CN(CC(=O)NC(N)=O)Cc1ccc(F)c(F)c1	nt	31.6%	nt	nt	nt	nt
COC(=O)COCC(=O)NC[C@@H]1C=C(C)[C@H](CC(=O)NCc2ccc(F)cc2)C[C@H]1C(C)C	nt	-4.0%	nt	nt	nt	nt
O=C(CCCCCN1C(=O)c2cccc3cccc(c23)C1=O)NO	-10.8%	3.55µM*	nt	?	nt	nt
CC(C)N(C)CC1CCN(C(=O)NCCc2ccc(F)cc2)CC1	nt	11.8%	nt	nt	nt	nt
CCOc1ccc(C(C)=O)cc1CSC(=N)N	-8.9%	-15.4%	-11.6%	4.1%	20.6µM*	?
O=C(C1=C[C@H](C2CC2)C[C@H](OCc2ccc(CO)cc2)O1)N1CCN(Cc2ccc3c(c2)OCO3)CC1	-5.3%	-11.2%	6.51µM*	?	?	?
Cc1ccccc1Cn1c(C)c(C(=O)N(C)Cc2ccc(F)cc2)sc1=O	nt	-20.2%	nt	nt	18.4µM*	?
O=C(COc1ccccc1)Nc1sc2c(c1C(=O)Nc1ccccc1Cl)CCCCC2	nt	-11.5%	nt	nt	-3.4%	4.0%
O=C(NCCCN1CCOCC1)c1ccc(Cl)c([N+](=O)[O-])c1	nt	i	nt	nt	-2.8%	7.1%
Cc1ccc2c(c1)NC(c1cccnc1)=NC(c1ccc(F)cc1)=N2	nt	3.7%	nt	nt	5.8µM*	?
COc1ccc(CCCNC(=O)C2Cc3c(-c4ccccc4)ccnc3O2)cc1 (configuration not stated)	nt	3.0%	nt	nt	5.8µM*	6.51µM*
COCCNc1nc(Oc2ccccc2)c2sccc2n1	nt	10.8%	nt	nt	23.1µM*	29.1µM*
CN(Cc1ccccc1)S(=O)(=O)c1ccc(Cl)c(C(=O)NCCc2ccccn2)c1	6.5%	0.4%	?	9.5%	?	16.4µM*
Cc1ccc(-c2c(C(=O)N/N=C/c3sccc3C)nnn2-c2nonc2N)cc1	5.62µM*	5.4%	?	4.47µM*	?	-28.3%
CCOc1ccc2c(c1)C(C)=CC(C)(C)N2C(=O)Nc1ccccc1	?	nt	18.6%	?	25.9µM*	5.8µM*
N#Cc1cccc(-c2c(-c3ccccc3)ncn2CCCN2CCC(O)CC2)c1	nt	44.2%	nt	nt	nt	nt
O=C(Nc1nnc(-c2cccnc2)o1)c1cccc(Cl)c1	0.708µM*	0.3%	16.4µM*	0.501µM*	16.4µM*	23.1µM*
CC(=O)n1cc([C@@H]2C=C(C(=O)O)O[C@H](OCc3ccc(CO)cc3)C2)c2ccccc21	-1.6%	?	19.4%	-9.8%	-3.5%	-0.7%
CC(=O)Nc1cc(-c2ccc(C(=O)N3CCOCC3)cc2)cn2c(-c3cccc(C(C)=O)c3)cnc12	nt	-11.5%	nt	nt	14.6µM*	?
O=C(CC1CCCCN(Cc2ccccc2)C1=O)N1CCc2ccccc2C1 (configuration not stated)	nt	27.5%	nt	nt	nt	nt
SMILES	VP16 counter	ALOX12 inh	ELG1 DNA repair	RORgamma inh	DT40 TDP1 no CPT	TDP1 cell CPT
COc1ccc(C(=O)N2CCCC(Nc3ccc(C(C)C)cc3)C2)c(OC)n1 (configuration not stated)	3.0%	?	-11.0%	-7.2%	23.1µM*	?
COC(=O)N/N=C/c1cc(Cl)cc(Cl)c1OCCCOc1ccccc1	nt	-46.4%	nt	nt	nt	nt
CCN(CC(=O)Nc1ccccc1OC)C(=O)c1cccc(-n2cccc2)c1	-7.6%	-40.9%	-0.8%	14.5%	-6.2%	-16.8%
COc1ccc(-c2nc(Cn3c(-c4ccc(F)cc4)nc(C)c(CCO)c3=O)c(C)o2)cc1	nt	23.1%	nt	nt	nt	nt
COc1cc2c(cc1OC)C(C)N(C(=O)C1COc3ccccc3O1)CC2 (configuration not stated)	4.2%	-16.5%	23.1µM*	?	25.9µM*	16.4µM*
CCCCn1c(NC(=O)c2ccccc2)nc2ccccc21	2.24µM*	17.9%	4.8%	1.12µM*	?	?
O=C(Nc1ccc2oc(-c3ccncc3)nc2c1)c1cc(Cl)ccc1Cl	nt	6.6%	nt	nt	nt	nt
Cn1ccnc1SCC(=O)Nc1cc(F)ccc1F	2.2%	0.0%	12.2%	11.0%	4.0%	-2.7%
COC(=O)CCNCCSc1nnc(-c2ccco2)n1Cc1ccccc1	-17.5%	-11.4%	-6.8%	-6.1%	8.2µM*	11.6µM*
CSc1nnc(-c2sc(-c3ccccc3)nc2C)n1C	-12.7%	?	?	-0.8%	-17.3%	-4.0%
Cc1ccc(C)c(NC(=O)c2nc(-c3ccccc3)n(-c3ccccc3)n2)c1	13.2%	0.0%	?	?	?	?
O=C(NCc1ccncc1)c1ccccc1Nc1ccccc1	nt	50.8%	nt	nt	nt	nt
